Results published in the supplement of paper PMC12282887.
± gives the standard deviation of the averaged measurements.

Columns and labels:
Test in all cases: promoter activity interaction Z-score (Lux/OD deviation from empty-vector control); higher = stronger promoter induction by the compound
[1] = system: E. coli BW25113 acrABp lux reporter
In short: (§1)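 Wild-type E. coli BW25113 and three single-gene deletion strains, each carrying a low-copy luxCDABE promoter reporter, were grown at 37°C in 40 µl LB Lennox per well of a 384-well plate. Every compound was applied at four 1:2 dilutions in biological duplicates, and OD600 and luminescence were read every 30 min for 12 h. Integration covered 0–8 h for wild type and 1–9 h for deletion strains, and wells under 10% of the median growth value were removed. Scores are Z-transformed residuals of growth-normalised luminescence fitted against a control.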

[2] = system: E. coli BW25113 micFp lux reporter
In short: as §1

[3] = system: E. coli BW25113 ompFp lux reporter
In short: as §1

[4] = system: E. coli BW25113 robp lux reporter
In short: as §1

[5] = system: E. coli BW25113 soxSp lux reporter
In short: as §1

[6] = system: E. coli BW25113 tolCp lux reporter
In short: as §1

[7] = 3.1 µg/ml, genetic background: wild type
[8] = 3.1 µg/ml, genetic background: ΔmarA
[9] = 3.1 µg/ml, genetic background: Δrob
[10] = 3.1 µg/ml, genetic background: ΔsoxS
[11] = 6.1 µg/ml, genetic background: wild type
[12] = 6.1 µg/ml, genetic background: ΔmarA
[13] = 6.1 µg/ml, genetic background: Δrob
[14] = 6.1 µg/ml, genetic background: ΔsoxS
[15] = 12.2 µg/ml, genetic background: wild type
[16] = 12.2 µg/ml, genetic background: ΔmarA
[17] = 12.2 µg/ml, genetic background: Δrob
[18] = 12.2 µg/ml, genetic background: ΔsoxS
[19] = 24.5 µg/ml, genetic background: wild type
[20] = 24.5 µg/ml, genetic background: Δrob
[21] = 24.5 µg/ml, genetic background: ΔsoxS
[22] = 24.5 µg/ml, genetic background: ΔmarA

SMILES: COc1ccc(C[C@H](N)C(=O)N[C@H]2[C@@H](O)[C@H](n3cnc4c(N(C)C)ncnc43)O[C@@H]2CO)cc1 [Puromycin]
- promoter activity interaction Z-score [1, 7]: -0.169 ± 0.22
- promoter activity interaction Z-score [1, 8]: 0.738 ± 0.17
- promoter activity interaction Z-score [1, 9]: 0.211 ± 0.055
- promoter activity interaction Z-score [1, 10]: 0.2622 ± 0.0026
- promoter activity interaction Z-score [1, 11]: -0.104 ± 0.052
- promoter activity interaction Z-score [1, 12]: 0.582 ± 0.0062
- promoter activity interaction Z-score [1, 13]: 0.153 ± 0.24
- promoter activity interaction Z-score [1, 14]: 0.199 ± 0.57
- promoter activity interaction Z-score [1, 15]: -0.0259 ± 0.33
- promoter activity interaction Z-score [1, 16]: -0.302 ± 0.48
- promoter activity interaction Z-score [1, 17]: 0.308 ± 0.44
- promoter activity interaction Z-score [1, 18]: 0.649 ± 0.26
- promoter activity interaction Z-score [1, 19]: 3.35 ± 1.5
- promoter activity interaction Z-score [1, 20]: 3.54
- promoter activity interaction Z-score [1, 21]: 0.855
- promoter activity interaction Z-score [2, 7]: 0.0526 ± 0.12
- promoter activity interaction Z-score [2, 8]: 0.103 ± 0.069
- promoter activity interaction Z-score [2, 9]: 0.103 ± 0.15
- promoter activity interaction Z-score [2, 10]: 0.0839 ± 0.0077
- promoter activity interaction Z-score [2, 11]: 0.357 ± 0.041
- promoter activity interaction Z-score [2, 12]: 0.0213 ± 0.081
- promoter activity interaction Z-score [2, 13]: 0.102 ± 0.074
- promoter activity interaction Z-score [2, 14]: 0.145 ± 0.035
- promoter activity interaction Z-score [2, 15]: 0.699 ± 0.21
- promoter activity interaction Z-score [2, 16]: -0.00373 ± 0.096
- promoter activity interaction Z-score [2, 17]: 0.459 ± 0.3
- promoter activity interaction Z-score [2, 18]: 0.738 ± 0.034
- promoter activity interaction Z-score [2, 19]: 1.71 ± 0.31
- promoter activity interaction Z-score [2, 22]: -0.484
- promoter activity interaction Z-score [2, 20]: 0.834 ± 0.41
- promoter activity interaction Z-score [2, 21]: 1.39 ± 0.35
- promoter activity interaction Z-score [3, 7]: 0.322 ± 0.085
- promoter activity interaction Z-score [3, 8]: 1.17 ± 0.67
- promoter activity interaction Z-score [3, 9]: 0.656 ± 0.1
- promoter activity interaction Z-score [3, 10]: 0.816 ± 0.3
- promoter activity interaction Z-score [3, 11]: 0.855 ± 0.35
- promoter activity interaction Z-score [3, 12]: 1.33 ± 0.85
- promoter activity interaction Z-score [3, 13]: 0.692 ± 0.034
- promoter activity interaction Z-score [3, 14]: 0.84 ± 0.13
- promoter activity interaction Z-score [3, 15]: 0.351 ± 0.31
- promoter activity interaction Z-score [3, 16]: 0.942 ± 0.49
- promoter activity interaction Z-score [3, 17]: 0.448 ± 0.37
- promoter activity interaction Z-score [3, 18]: 1.03 ± 0.34
- promoter activity interaction Z-score [3, 19]: 0.599 ± 1.4
- promoter activity interaction Z-score [4, 7]: 0.0602 ± 0.017
- promoter activity interaction Z-score [4, 8]: 0.523 ± 0.036
- promoter activity interaction Z-score [4, 9]: 0.5595 ± 0.0042
- promoter activity interaction Z-score [4, 10]: -0.174 ± 0.69
- promoter activity interaction Z-score [4, 11]: 0.596 ± 0.45
- promoter activity interaction Z-score [4, 12]: 0.0157 ± 0.15
- promoter activity interaction Z-score [4, 13]: 0.269 ± 0.22
- promoter activity interaction Z-score [4, 14]: 0.279 ± 0.33
- promoter activity interaction Z-score [4, 15]: -0.231 ± 0.16
- promoter activity interaction Z-score [4, 16]: 0.0377 ± 0.16
- promoter activity interaction Z-score [4, 17]: -0.211 ± 0.45
- promoter activity interaction Z-score [4, 18]: 0.0544 ± 0.43
- promoter activity interaction Z-score [4, 19]: -0.191
- promoter activity interaction Z-score [4, 22]: -0.499
- promoter activity interaction Z-score [5, 7]: -0.228 ± 0.044
- promoter activity interaction Z-score [5, 8]: -0.0397 ± 0.09
- promoter activity interaction Z-score [5, 9]: 0.102 ± 0.24
- promoter activity interaction Z-score [5, 10]: 0.373 ± 0.73
- promoter activity interaction Z-score [5, 11]: -0.0604 ± 0.21
- promoter activity interaction Z-score [5, 12]: 0.0219 ± 0.021
- promoter activity interaction Z-score [5, 13]: -0.144 ± 0.099
- promoter activity interaction Z-score [5, 14]: 0.298 ± 0.46
- promoter activity interaction Z-score [5, 15]: 0.0076 ± 0.14
- promoter activity interaction Z-score [5, 16]: 0.0786 ± 0.15
- promoter activity interaction Z-score [5, 17]: 0.00948 ± 0.09
- promoter activity interaction Z-score [5, 18]: 0.315 ± 0.021
- promoter activity interaction Z-score [5, 19]: -0.0601 ± 0.063
- promoter activity interaction Z-score [5, 22]: -0.197 ± 0.049
- promoter activity interaction Z-score [5, 20]: -0.131 ± 0.33
- promoter activity interaction Z-score [5, 21]: 0.525 ± 0.4
- promoter activity interaction Z-score [6, 7]: -0.726 ± 1
- promoter activity interaction Z-score [6, 8]: -0.59 ± 0.65
- promoter activity interaction Z-score [6, 9]: -0.281 ± 0.23
- promoter activity interaction Z-score [6, 10]: 0.126 ± 0.63
- promoter activity interaction Z-score [6, 11]: -0.252 ± 0.51
- promoter activity interaction Z-score [6, 12]: -0.611 ± 0.2
- promoter activity interaction Z-score [6, 13]: -0.785 ± 0.27
- promoter activity interaction Z-score [6, 14]: -0.165 ± 0.34
- promoter activity interaction Z-score [6, 15]: -0.285 ± 0.69
- promoter activity interaction Z-score [6, 16]: 0.412 ± 0.11
- promoter activity interaction Z-score [6, 17]: -0.374 ± 0.33
- promoter activity interaction Z-score [6, 18]: -0.186 ± 0.2
- promoter activity interaction Z-score [6, 19]: 1.04 ± 0.64
- promoter activity interaction Z-score [6, 22]: 1.74
- promoter activity interaction Z-score [6, 20]: -0.0754 ± 0.73
- promoter activity interaction Z-score [6, 21]: 0.227 ± 0.79
